24 compounds from paper PMC6664820, “Novel natural and synthetic inhibitors of solute carriers SGLT1 and SGLT2” (Pharmacology Research & Perspectives, 2019) can be followed below.

Out of some 1,900 compounds screened, about 40 (2%) showed an effect of 50% or more. The full list was thinned out, with strong results kept by preference.

Sequence of human SGLT1 (hSGLT1) (P13866 whole entry, looked up): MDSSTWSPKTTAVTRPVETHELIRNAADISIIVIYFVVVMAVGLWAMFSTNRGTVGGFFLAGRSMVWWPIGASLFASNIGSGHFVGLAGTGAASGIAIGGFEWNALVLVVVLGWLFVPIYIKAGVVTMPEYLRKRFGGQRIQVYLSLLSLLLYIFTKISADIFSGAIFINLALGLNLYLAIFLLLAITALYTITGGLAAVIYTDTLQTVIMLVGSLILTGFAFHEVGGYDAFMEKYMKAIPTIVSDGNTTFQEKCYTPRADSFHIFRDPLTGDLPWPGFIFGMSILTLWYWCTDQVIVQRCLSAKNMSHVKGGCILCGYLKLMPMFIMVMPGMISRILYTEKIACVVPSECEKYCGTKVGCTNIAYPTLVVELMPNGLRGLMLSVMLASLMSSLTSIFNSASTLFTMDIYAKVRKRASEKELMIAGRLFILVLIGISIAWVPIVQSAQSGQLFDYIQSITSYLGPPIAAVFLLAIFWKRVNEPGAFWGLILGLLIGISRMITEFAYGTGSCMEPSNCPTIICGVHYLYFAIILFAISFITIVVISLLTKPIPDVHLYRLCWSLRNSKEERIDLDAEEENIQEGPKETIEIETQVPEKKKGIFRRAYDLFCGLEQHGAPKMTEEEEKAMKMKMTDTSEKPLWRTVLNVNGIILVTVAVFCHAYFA

This test deals with human SGLT1 (hSGLT1) (human, UniProt P13866). Briefly: primary screen, percent of control activity; higher = less effect of the substance. Conditions: 50 µM. Further details: single well. The gist of the method:
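Single-point screen at 50 µmol/L in CHO-hSGLT1 cells, with 160 µmol/L 1-NBD-glucose in glucose-free DMEM for 90 min at 37°C. Fluorescence from isopropanol extracts was calibrated, and CHO wild-type uptake was subtracted. Data are percent of uptake without compound.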
Regarding `CC[C@H](C)[C@H](N)C(=O)N1CCC[C@H]1C(=O)N[C@H](C(=O)O)[C@@H](C)CC`, the “NORMALIZED SGLT1 ACTIVITY (%)” value came out at 98%.

As to `CCCCCCc1ccc(O)cc1O.Nc1c2ccccc2nc2ccccc12`, the “NORMALIZED SGLT1 ACTIVITY (%)” value was 383%. Take `COc1ccc2ccc(=O)oc2c1`: the “NORMALIZED SGLT1 ACTIVITY (%)” value is 130%. For the compound `CCOP(=S)(OCC)SCn1c(=O)oc2cc(Cl)ccc21`, the “NORMALIZED SGLT1 ACTIVITY (%)” value was determined as 57%.

On to `CC1(C)C(=O)C=C[C@@]2(C)C1=C(O)C(=O)[C@]1(C)C2CC[C@@]2(C)[C@H](c3ccoc3)C[C@H]3O[C@]321` (stereo partly drawn), for which the “NORMALIZED SGLT1 ACTIVITY (%)” value is given as 45%. Under `O=C1CN(/N=C/c2ccc(-c3ccc([N+](=O)[O-])cc3)o2)C(=O)[N-]1.[Na+]` stands 103%; under `N.N.[Cl][Pt][Cl]`, 90%; under `C[n+]1c2cc(N)ccc2cc2ccc(N)cc21.[Cl-]`, 169%. For `O=C(O)c1cccnc1C(=O)O`, the “NORMALIZED SGLT1 ACTIVITY (%)” value is reported as 124%.

Consider `CC(=O)Oc1ccc(Cl)c2cccnc12`, for which the “NORMALIZED SGLT1 ACTIVITY (%)” value is recorded as 202%. Regarding `OC[C@H]1O[C@@H](n2cnc3c(NCc4ccco4)ncnc32)[C@H](O)[C@@H]1O`, the “NORMALIZED SGLT1 ACTIVITY (%)” value was determined as 142%. Turning to `O=C([O-])CF.[Na+]`, the “NORMALIZED SGLT1 ACTIVITY (%)” value was 96%. Under `CN(Cc1cc(Br)cc(Br)c1N)C1CCCCC1.Cl` stands 44%; under `COc1cccc(OC)c1OCCNCC1COc2ccccc2O1.Cl` (stereo not drawn), 72%. With `O=P(O)(O)O.c1ccc(CN(CC2=NCCN2)c2ccccc2)cc1`, the “NORMALIZED SGLT1 ACTIVITY (%)” value was 87%. Under `CSc1ccc2c(c1)C(N1CCN(C)CC1)Cc1ccccc1S2.O=C(O)/C=C\C(=O)O` (stereo not drawn) stands 115%; under `CC(=O)O[C@@H]1CC2C(C)(C)CCC(=O)[C@]2(C)C2CC[C@@]3(C)[C@H](c4ccoc4)OC(=O)C4OC43[C@@]21C` (stereo partly drawn), 126%; under `Cl.O=C(O)C1=CCNCC1`, 111%. Regarding `ClC1=C(Cl)C2(Cl)C3C4C=CC(C4)C3C1(Cl)C2(Cl)Cl` (stereo not drawn), the “NORMALIZED SGLT1 ACTIVITY (%)” value worked out at 96%. In the case of `COc1cc(O)c(C(=O)c2ccccc2)cc1O` it was 235%; in that of `CN(C)CCCN1c2ccccc2Sc2ccccc21.Cl`, 38%.

For `CCCCC[C@H]1C(=O)O[C@H](C)[C@H](NC(=O)c2cccc(NC=O)c2O)C(=O)O[C@@H](C)[C@@H]1OC(=O)CC(C)C`, the “NORMALIZED SGLT1 ACTIVITY (%)” value was found to be 220%.

Consider `CC(C)=CCCC1(C)C=Cc2c(O)c3c(c(CC=C(C)C)c2O1)OC12C(=CC4CC1C(C)(C)OC2(C/C=C(/C)C(=O)O)C4=O)C3=O` (stereo not drawn), for which the “NORMALIZED SGLT1 ACTIVITY (%)” value turned out to be 163%. Under `CCC(CCC(C)[C@H]1CCC2C3CC=C4C[C@@H](O)CC[C@]4(C)C3CC[C@@]21C)C(C)C` (stereo partly drawn) stands 106%.
